# Test results: PubChem BioAssay (NCI)
# “And” between values parts separate entries of the source, which are not always exact repeats. Equal entries are not always repeated. About 83,000 compounds went through this panel and 20% of them were active in at least one assay; those are over-represented in the sample as a whole.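 Cells were grown in 96-well plates and exposed to the test compound at a single concentration for 48 hours; results are reported as percent growth, with values below 10 considered active.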 The source made the active and inactive calls.
# Assays:
# Experiment in all cases: NCI-60 one-dose screen, 48 h (100 = growth as untreated, 0 = no growth, -100 = all killed)
# [1] = test system: NCI-H23 lung
# Protocol: (§1) Growth inhibition of the NCI-H23 human Non-Small Cell Lung tumor cell line is measured as a screen for anti-cancer activity. Cells are grown in 96 well plates and exposed to the test compound for 48 hours. Compounds are tested at a single concentration, which is 10^-5 M for most compounds. The reported endpoint is percent growth (GI% or GIPRCNT), where numbers from 0 - 100% represent growth inhibition, and numbers from -100% - 0 represent cell death. For example, a value of 40 represents 60% growth inhibition. A value of 0 means no net growth occurred over the course of the experiment. A value of -40 indicates 40% of cells at the beginning of the experiment died by the end of the experiment. A value of -100 means all cells are dead at the end of the experiment.
# (§2) NCI-60 Human Tumor Cell Lines Screen was performed using the standard one-dose NCI protocol, which is described in more detail at https://dtp.cancer.gov/discovery_development/nci-60/default.htm.
# (§3) Compounds with GIPRCNT values below 10 were considered active. Activity score was based on GIPRCNT using the following formula: […]
# (§4) Score is 0 for GIPRCNT values of 100 or above, 50 for GIPRCNT values of 0, and 100 for GIPRCNT values of -100.
# [2] = test system: NCI-H226 lung
# [3] = test system: NCI-H322M lung
# [4] = test system: HOP-62 NSCLC
# [5] = test system: NCI-H460 lung
# [6] = test system: HOP-92 NSCLC
# [7] = test system: NCI-H522 lung
# Protocol: as §1, with “NCI-H522” for “NCI-H23”
# as §2, §3, §4
# [8] = test system: A549/ATCC NSCLC
# Protocol: as §1, with “A549/ATCC” for “NCI-H23”
# as §2, §3, §4
# [9] = test system: 786-0 renal
# [10] = test system: COLO 205 colon
smiles,measurement,setting,value
CN(Cc1cnc2nc(N)nc(N)c2n1)c1ccc(C(=O)N[C@@H](CCC(=O)O)C(=O)O)cc1,growth,[1]; 2.5 µM,20.9% (inactive)
same,growth,[1]; 10 µM,31.7% (inactive)
same,growth,[2]; 2.5 µM,39.6% (inactive)
same,growth,[2]; 10 µM,35.1% (inactive)
same,growth,[3]; 2.5 µM,53.6% (inactive)
same,growth,[3]; 10 µM,52.6% (inactive)
same,growth,[4]; 2.5 µM,30.6% (inactive)
same,growth,[4]; 10 µM,32.1% (inactive)
same,growth,[5]; 2.5 µM,23.5% (inactive)
same,growth,[5]; 10 µM,20.7% (inactive)
same,growth,[6]; 2.5 µM,32.6% (inactive)
same,growth,[6]; 10 µM,25.1% (inactive)
same,growth,[7]; 2.5 µM,47% (inactive)
same,growth,[7]; 10 µM,35.3% (inactive)
same,growth,[8]; 2.5 µM,31% (inactive)
same,growth,[8]; 10 µM,22.8% (inactive)
same,growth,[9]; 2.5 µM,11.7% (inactive)
same,growth,[9]; 10 µM,12.3% (inactive)
same,growth,[10]; 2.5 µM,50.5% (inactive)
same,growth,[10]; 10 µM,44.1% (inactive)
COc1ccc2sc3cccc(NCCN(C)C)c3c(=O)c2c1,growth,[1]; 10 µM,60.9% (inactive) and 19.2% (inactive)
same,growth,[2]; 10 µM,59.2% (inactive) and 13.7% (inactive)
same,growth,[3]; 10 µM,41.2% (inactive) and 12.5% (inactive)
same,growth,[4]; 10 µM,48.4% (inactive) and -70.3% (active)
same,growth,[5]; 10 µM,21.5% (inactive) and -76.7% (active)
same,growth,[6]; 10 µM,24.9% (inactive) and -9.03% (active)
same,growth,[7]; 10 µM,-20.9% (active)
same,growth,[8]; 10 µM,25% (inactive) and -23.4% (active)
same,growth,[9]; 10 µM,60% (inactive) and 1.78% (active)
same,growth,[10]; 10 µM,-17.3% (active) and -81.8% (active)
CC/C(=C(\c1ccccc1)c1ccc(OCCN(C)C)cc1)c1ccccc1,growth,[1]; 10 µM,60.3% (inactive)
same,growth,[1]; 12.5 µM,-47.7% (active)
same,growth,[2]; 10 µM,92.5% (inactive)
same,growth,[2]; 12.5 µM,51.3% (inactive)
same,growth,[3]; 10 µM,76% (inactive)
same,growth,[3]; 12.5 µM,11.7% (inactive)
same,growth,[4]; 10 µM,43.1% (inactive)
same,growth,[4]; 12.5 µM,-91.2% (active)
same,growth,[5]; 10 µM,2.39% (active)
same,growth,[5]; 12.5 µM,-66.8% (active)
same,growth,[6]; 12.5 µM,9.65% (active)
same,growth,[7]; 10 µM,46.6% (inactive)
same,growth,[7]; 12.5 µM,-46.4% (active)
same,growth,[8]; 10 µM,49.8% (inactive)
same,growth,[8]; 12.5 µM,-44.9% (active)
same,growth,[9]; 10 µM,-41% (active)
same,growth,[9]; 12.5 µM,-95.2% (active)
same,growth,[10]; 10 µM,-89% (active)
same,growth,[10]; 12.5 µM,-71.9% (active)
CC[C@@]1(O)C(=O)OCc2c1cc1n(c2=O)Cc2cc3c(CN(C)C)c(O)ccc3nc2-1,growth,[1]; 10 µM,-15.6% (active) and 1.45% (active)
same,growth,[2]; 10 µM,-48.3% (active) and -34.1% (active)
same,growth,[3]; 10 µM,3.52% (active) and -20.1% (active)
same,growth,[4]; 10 µM,-7.57% (active) and -9.48% (active)
same,growth,[5]; 10 µM,2.05% (active) and -6.71% (active)
same,growth,[7]; 10 µM,-57% (active)
same,growth,[8]; 10 µM,-30.7% (active) and 4.5% (active)
same,growth,[9]; 10 µM,5.59% (active) and -13.2% (active)
same,growth,[10]; 10 µM,9.58% (active)
